Measured values as given in PubChem BioAssay.
Results with a measured potency or affinity are listed apart. Inconclusive results are not listed. Calls of active or inactive are those of the source. Unless noted, no rule for the calls is given here.

Legend:
[1] = RMG-1 ovarian cancer cell viability loss – cherry-pick, dose response (AID 687029;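 active = signal drop whose fitted half-maximal concentration is at most twice the top valid dose, in every test run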;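 also: cells exposed to compound for 96 hours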)
[2] = IOSE-T80 viability loss, PAX8-independent line – cell-based, cherry-pick, selectivity assay for PAX8 inhibitor project, dose response (AID 687032;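 active = fitted half-maximal concentration for viability loss no higher than twice the top valid dose, in every repeat run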;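 also: cells exposed to compound for 96 h before reading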)
[3] = CMV-driven luciferase expression suppression in HEK293 – cell-based, luminescence, dry powder, counter-screen for Pax8 inhibitor project, dose response (AID 743020;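 active = signal-lowering compounds whose fitted half-maximal concentration is at or below twice the top tested dose in every run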;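 also: HEK293 cells stably expressing the CMV luciferase reporter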)
[4] = general cell-killing toxicity readout – plate reader, dry powder samples, cytotoxicity control for PAX8 inhibitor project, dose response (AID 743021)
[5] = IGROV1 cell killing – plate reader, dry powder samples, PAX8 inhibitor project, dose response (AID 743043);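 also: more negative means fewer viable cells or more cytotoxicity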
[6] = toxicity toward immortalized ovarian surface epithelium – cell-based, plate reader, dry powder samples, cytotoxicity control for PAX8 inhibitor project, dose response (AID 743045);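 also: more negative values mean more cell killing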
[7] = A2780 cell killing – plate reader, dry powder samples, cytotoxicity control, dose response (AID 743046)

Measured: outcome

C[C@@H]1CN([C@H](C)CO)C(=O)c2cc(NC(=O)Nc3ccc(C(F)(F)F)cc3)ccc2O[C@@H](C)CCCCO[C@@H]1CN(C)Cc1ccc(Cl)c(Cl)c1
not listed: [7]
inactive: all other assays above

O=C(C1CCC1)N1CC(=O)N2[C@H](C1)[C@H](c1ccc(C#Cc3cccc(F)c3)cc1)[C@@H]2CO
not listed: [7]
inactive: all other assays above

C[C@@H]1CN([C@H](C)CO)C(=O)c2cc(NC(=O)Nc3ccc(C(F)(F)F)cc3)ccc2O[C@@H](C)CCCCO[C@H]1CN(C)S(=O)(=O)c1ccc(Cl)cc1
inactive: all assays above

C[C@H](CO)N1C[C@H](C)[C@@H](CN(C)Cc2ccc(C(F)(F)F)cc2)OCCCC[C@H](C)Oc2ccc(NC(=O)Nc3ccc(F)cc3)cc2C1=O
not listed: [7]
inactive: all other assays above

C[C@H]1CCCCO[C@@H](CN(C)Cc2ccc(C(F)(F)F)cc2)[C@@H](C)CN([C@@H](C)CO)C(=O)c2cc(NC(=O)Cc3ccccc3)ccc2O1
not listed: [7]
inactive: all other assays above

C[C@@H]1CCCCO[C@H](CN(C)S(=O)(=O)c2ccccc2)[C@H](C)CN([C@@H](C)CO)C(=O)c2cc(NS(=O)(=O)c3ccc(Cl)cc3)ccc2O1
not listed: [7]
inactive: all other assays above

CCSCCc1nnc(NC(=O)Nc2cccc(C(F)(F)F)c2)s1
not listed: [7]
inactive: all other assays above

COc1ccc(-c2ccc3c(c2)[C@@H]2[C@@H](CCN2S(=O)(=O)c2ccc(OC)cc2)[C@@H](CO)N3C)cc1
inactive: all assays above

C[C@@H]1CCCCO[C@@H](CN(C)C(=O)c2ccccc2)[C@H](C)CN([C@H](C)CO)C(=O)c2cc(NC(=O)Nc3ccc(C(F)(F)F)cc3)ccc2O1
inactive: all assays above

C[C@@H]1CN([C@H](C)CO)S(=O)(=O)c2ccc(C#Cc3cccc(F)c3)cc2O[C@@H]1CN(C)C(=O)NC1CCCCC1
not listed: [7]
inactive: all other assays above

C[C@H](CO)N1C[C@H](C)[C@H](CN(C)Cc2ccc(C(F)(F)F)cc2)OCCCC[C@H](C)Oc2ccc(NS(=O)(=O)c3ccc(F)cc3)cc2C1=O
inactive: all assays above

C[C@@H]1CN([C@@H](C)CO)S(=O)(=O)c2ccc(C#Cc3ccccc3F)cc2O[C@@H]1CN(C)C(=O)c1ccc2c(c1)OCO2
not listed: [7]
inactive: all other assays above

C[C@@H]1CN([C@@H](C)CO)C(=O)Cc2cc(NC(=O)Cc3cn(C)c4ccccc34)ccc2O[C@H]1CN(C)Cc1ccc(Oc2ccccc2)cc1
inactive: all assays above

C[C@H](CO)N1C[C@H](C)[C@H](CN(C)Cc2ccc(C(F)(F)F)cc2)OCCCC[C@H](C)Oc2ccc(NC(=O)NC3CCCCC3)cc2C1=O
inactive: all assays above

CC(=O)N1CCOc2ccc(S(=O)(=O)N3CCN(c4cccc(C(F)(F)F)c4)CC3)cc21
not listed: [7]
inactive: all other assays above

C[C@@H]1CN([C@H](C)CO)S(=O)(=O)c2ccc(C#CC3CCCC3)cc2O[C@H]1CN(C)Cc1cccnc1
inactive: all assays above

C[C@H]1CN([C@@H](C)CO)S(=O)(=O)c2ccc(C#Cc3ccccc3F)cc2O[C@@H]1CN(C)CC1CCOCC1
not listed: [7]
inactive: all other assays above

COc1ccccc1C(=O)Nc1ccc2c(c1)C(=O)N(C)[C@@H]1CC[C@@H](CC(=O)NCc3ccc(Cl)c(Cl)c3)O[C@H]1CO2
inactive: all assays above

Cc1cccc(S(=O)(=O)N2C[C@@H](O)COC[C@@H]3O[C@@H](CC(=O)Nc4ccc(-c5ccccc5)cc4)CC[C@H]32)c1
not listed: [7]
inactive: all other assays above

O=C(Nc1ccc(C(F)(F)F)cc1)Nc1ccc2c(c1)[C@@H]1C[C@H](CC(=O)N3CCc4ccccc4C3)O[C@H](CO)[C@@H]1O2
inactive: all assays above

CC(C)NC(=O)N1Cc2cc(C(=O)NCC(F)(F)F)nc(-c3cccc(-c4cc5ccccc5o4)c3)c2[C@H]1CCO
not listed: [7]
inactive: all other assays above

Cc1ccc(S(=O)(=O)Nc2ccc3c(c2)C(=O)N([C@H](C)CO)C[C@H](C)[C@@H](CN(C)S(=O)(=O)c2cccs2)OCCCC[C@H](C)O3)cc1
not listed: [7]
inactive: all other assays above

C[C@H](CO)N1C[C@H](C)[C@H](CN(C)Cc2ccc(C(F)(F)F)cc2)OCCCC[C@H](C)Oc2ccc(NC(=O)Nc3ccccc3)cc2C1=O
not listed: [7]
inactive: all other assays above

C[C@@H]1CCCCO[C@H](CN(C)C(=O)C2CCCCC2)[C@H](C)CN([C@@H](C)CO)C(=O)c2cc(NS(=O)(=O)c3ccc(Cl)cc3)ccc2O1
not listed: [7]
inactive: all other assays above

C[C@@H]1CCCCO[C@H](CN(C)Cc2ccccc2)[C@@H](C)CN([C@@H](C)CO)C(=O)c2cc(NC(=O)Nc3ccc(C(F)(F)F)cc3)ccc2O1
inactive: all assays above

CO[C@H]1CN(C)C(=O)c2cc(NC(=O)c3ccc(-c4ccccc4)cc3)ccc2OC[C@@H](C)NC[C@@H]1C
not listed: [7]
inactive: all other assays above

C[C@H]1CCCCO[C@H](CN(C)Cc2ccc(C(F)(F)F)cc2)[C@@H](C)CN([C@@H](C)CO)C(=O)c2cc(NS(=O)(=O)c3cccs3)ccc2O1
inactive: all assays above

C[C@H]1CCCCO[C@H](CN(C)S(=O)(=O)c2ccc(F)cc2)[C@@H](C)CN([C@@H](C)CO)C(=O)c2cc(NS(=O)(=O)c3ccc(Cl)cc3)ccc2O1
inactive: all assays above

C[C@@H]1CCCCO[C@@H](CN(C)Cc2ccc(C(F)(F)F)cc2)[C@H](C)CN([C@H](C)CO)C(=O)c2cc(NC(=O)Nc3ccccc3)ccc2O1
not listed: [7]
inactive: all other assays above

O=C(Nc1ccc(F)cc1)N1CC(=O)N2[C@@H](CO)[C@@H](c3ccc(C#Cc4ccc(F)cc4)cc3)[C@@H]2C1
inactive: all assays above

C[C@H](NC(=O)C[C@@H]1C[C@@H]2c3cc(NC(=O)Nc4ccc(C(F)(F)F)cc4)ccc3O[C@@H]2[C@@H](CO)O1)c1ccccc1
not listed: [7]
inactive: all other assays above

COc1ccccc1C#Cc1ccc2c(c1)O[C@@H](CN(C)Cc1cncnc1)[C@H](C)CN([C@H](C)CO)S2(=O)=O
inactive: all assays above

Cc1ccc(S(=O)(=O)Nc2ccc3c(c2)C(=O)N([C@H](C)CO)C[C@@H](C)[C@H](CN(C)Cc2ccc(Cl)c(Cl)c2)OCCCC[C@H](C)O3)cc1
inactive: all assays above

Cc1noc(C)c1S(=O)(=O)Nc1ccc2c(c1)C(=O)N([C@H](C)CO)C[C@@H](C)[C@H](CN(C)C(=O)Nc1ccc(C(F)(F)F)cc1)OCCCC[C@@H](C)O2
inactive: all assays above

COc1ccc(S(=O)(=O)N2CCCCN3[C@H](CO)[C@@H](c4ccc(C#CC(C)C)cc4)[C@H]3C2)cc1
not listed: [7]
inactive: all other assays above

C[C@@H]1CCCCO[C@@H](CN(C)C(=O)NC2CCCCC2)[C@H](C)CN([C@H](C)CO)C(=O)c2cc(NS(=O)(=O)c3ccc(Cl)cc3)ccc2O1
not listed: [7]
inactive: all other assays above

C[C@H]1CCCCO[C@H](CN(C)C(=O)C2CCCCC2)[C@@H](C)CN([C@@H](C)CO)C(=O)c2cc(NS(=O)(=O)c3ccc(Cl)cc3)ccc2O1
inactive: all assays above

C[C@@H]1CCCCO[C@H](CN(C)C(=O)Nc2ccc(C(F)(F)F)cc2)[C@@H](C)CN([C@@H](C)CO)C(=O)c2cc(NC(=O)Nc3ccc(C(F)(F)F)cc3)ccc2O1
inactive: all assays above
